Only some compounds are listed: those with a hit (about 2.4% of all), similar ones and a draw of the others.
D2 PAM-1: positively modulates the human D2 dopamine receptor allosterically; HEK293 T-REx D2, calcium flux, EC20 dopamine potentiation; hit rate 0.34% among 340,000; potentiation, % at 10 µM;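 active = potentiation over 3 SD above the plate norm, cut at about 30% in these data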
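Cells plated with tetracycline inducer and held overnight at 30 C; calcium dye loaded 30–90 min at room temperature; baseline taken, compound added and read 180 s; EC20 dopamine then added and read 180 s.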
D2 ag-1: activates the human D2 dopamine receptor; P14416; DiscoveRx PathHunter D2 beta-arrestin, luminescence, 90 min; 100% = 57 uM dopamine signal; activation, % (concentration not given with the values); hit rate 0.084% among 360,000; AID 624465; in the data active = activation above about 40%; inconclusive = between about 15% and that limit
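DiscoveRx PathHunter D2 beta-arrestin cells (2,100/well) attached overnight, then compound-stimulated 90 min at 37 C in HBSS/10 mM HEPES/0.1% Tween-20 buffer; beta-galactosidase complementation read by luminescence after 1 h at ambient temperature. Dopamine 57 uM final (EC100) as control.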
D2 ag-2: activates the human D2 dopamine receptor; HEK293 T-REx D2 cells, calcium flux agonist mode; hit rate 0.53% among 340,000; activation, % at 2 µM;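 active = activation over 3 SD above normal in the single-dose calcium agonist read, cut at about 30% in these data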
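In this primary screen, compounds producing a positive calcium signal within 180 s of addition to tetracycline-induced, force-coupled HEK293 Trex D2 cells are flagged; cells are dye-loaded with a no-wash calcium kit beforehand.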
D2 PAM-2: human D2 receptor positive allosteric modulation. DiscoveRx D2 beta-arrestin cells, luminescence, 90 min; 100% = 57 uM dopamine signal. potentiation, % (test concentration not listed). hit rate 0.23% among 360,000; in the data active = potentiation above about 50%; inconclusive = mostly about 30% to 49%
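D2 cells co-treated with compound plus 50 nM dopamine (EC20) for 90 min at 37 deg C to detect potentiation. Beta-arrestin recruitment was read as enzyme-fragment luminescence after 1 h at ambient temperature. Full response was set by 57 uM dopamine.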
D2 antagonist: D2 dopamine receptor (human) antagonism. hit rate 2% among 340,000. inhibition, % at 10 µM. P14416. HEK293 TREx D2 cells, calcium flux, dopamine EC80. AID 485344; in the data active = inhibition above about 30%; inactive = below that, where a call was filed
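Read-out: kinetic calcium fluorescence (1 cycle/s) in inducible HEK293 T-REx D2 cells after an EC80 dopamine addition that followed 180 s compound preincubation. Loss of the dopamine response indicates antagonism.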
D3 ag: confirmation of human D3 dopamine receptor agonists, beta-arrestin; shares compounds with D2 ag-2; DiscoveRx D3 beta-arrestin cells, luminescence, 90 min; Potency, µM (doses to about 76.9 µM), actives largely listed as activators; hit rate 4% among 2,300; AID 720506; note: nearly all actives have a fitted effect of over 70% in size
Target sequence (P35462 whole entry, looked up): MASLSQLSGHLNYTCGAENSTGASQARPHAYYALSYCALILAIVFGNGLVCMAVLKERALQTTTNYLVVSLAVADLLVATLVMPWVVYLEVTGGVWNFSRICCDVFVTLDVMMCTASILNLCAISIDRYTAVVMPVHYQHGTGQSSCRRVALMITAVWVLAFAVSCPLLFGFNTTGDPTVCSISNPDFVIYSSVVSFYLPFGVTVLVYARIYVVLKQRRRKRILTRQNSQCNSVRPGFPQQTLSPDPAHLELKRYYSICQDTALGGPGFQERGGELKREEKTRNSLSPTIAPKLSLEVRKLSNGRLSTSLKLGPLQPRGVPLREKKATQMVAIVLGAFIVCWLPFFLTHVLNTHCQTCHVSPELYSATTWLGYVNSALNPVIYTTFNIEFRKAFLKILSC
D2 ag-3: activates human D2 dopamine receptor in D3 counterscreen; shares compounds with D2 ag-2; DiscoveRx PathHunter D2 beta-arrestin, luminescence, 90 min; response scale: percent relative to full dopamine signal; Potency, µM (series often up to 76.9 µM), hits mostly activators; hit rate 5.9% among 2,300; AID 720507; note: nearly all actives have a fitted effect of over 70% in size
A number is an active result; i = inactive; ? = inconclusive; nt = not tested or not shown. Unless noted, calls come from the whole dose curve; as a rule, active = well fitted activation curve with a large enough effect; inconclusive = small, poorly fitted or top-dose-only effect; inactive = flat fitted curve, though single readings scatter.

SMILES | D2 PAM-1 | D2 ag-1 | D2 ag-2 | D2 PAM-2 | D2 antagonist | D3 ag | D2 ag-3
CC1(NC(=O)c2ccccc2)CCN(CCc2cccs2)C1=O (configuration not stated) | i | i | nt | i | nt | nt | nt
COc1ccc(N2CCN(CCCn3c(=S)[nH]c4ncccc4c3=O)CC2)cc1 | i | i | i | i | i | nt | nt
OC(COCc1cccs1)CN1CCN(c2cccc(Cl)c2)CC1 (configuration not stated) | i | ? | 67.0 | i | 43.4 | i | ?
CC1(C)C2CC[C@]1(C)C(=O)N(CCCCN1CCN(c3ccccn3)CC1)C2=O | i | 70.4 | 85.9 | ? | 115.7 | ? | 0.0631µM
CC(C)(C)C(=O)Nc1ccc(S(=O)(=O)Nc2ccccn2)cc1 | i | i | i | i | i | nt | nt
C=CCC1NCCc2c(Br)cccc21 (configuration not stated) | i | i | 47 | i | i | i | i
COc1ccc(NC(=S)N2CCN(c3ccccn3)CC2)cc1OC | i | i | 49.4 | i | i | i | i
CCN(CC)CC(O)Cn1c(-c2ccccc2Cl)nc2ccccc21 (configuration not stated) | i | i | 45 | i | i | i | i
COc1ccc(-c2nc3sc(CCNC(=O)Cc4ccccc4)c(C)n3n2)cc1 | i | nt | i | nt | nt | nt | nt
CCCN(CCC)S(=O)(=O)c1ccc(C(=O)Nc2nnc(-c3cc(OC)cc(OC)c3)o2)cc1 | i | i | i | i | i | nt | nt
CN1CCc2c(sc(NC(=O)Cc3ccccc3)c2C#N)C1 | i | i | 78.3 | i | 69.5 | i | ?
OCCN(CCO)Cc1csc2ccccc12 | i | i | 35.0 | i | i | i | i
O=C(/C=C/c1ccco1)N1CCCC(c2ccccc2)C1 (configuration not stated) | i | i | 57.4 | i | 55.8 | i | i
COc1cc([C@H]2c3[nH]c4ccccc4c3C[C@H]3C(=O)N4[C@@H](c5cc(OC)c(OC)c(OC)c5)c5[nH]c6ccccc6c5C[C@H]4C(=O)N23)cc(OC)c1OC | i | i | i | i | i | nt | nt
CC(C)c1onc(C(=O)Nc2cccc(O)c2)c1[N+](=O)[O-] | i | i | i | i | i | nt | nt
c1ccc(-c2nnc(CN3CCCCC3)o2)cc1 | i | i | i | i | i | nt | nt
COc1ccc2oc(=O)c(C(=O)N3CCc4ccccc43)cc2c1 | i | i | nt | i | nt | nt | nt
CCOc1ccc(/C(O)=C2/C(=O)C(=O)N(CCCN3CCOCC3)C2c2ccc(C)cc2)cc1C (configuration not stated) | i | i | i | i | i | nt | nt
CC(=O)Nc1ccc(C(=O)Nc2cc(C(F)(F)F)ccc2-n2cnc3ccccc32)cc1 | i | i | i | i | i | i | i
Cc1ccc2[nH]c(=O)c3cc(C(=O)N(C)Cc4ccco4)sc3c2c1 | i | i | 82 | i | i | i | i
CCC1CCCCN1CCCNC(=O)c1ccc2c(c1)NC(=O)CN2C (configuration not stated) | i | i | i | i | i | nt | nt
Cc1cccc(NC(=S)N2CCCCC2)c1 | i | i | i | i | i | nt | nt
OC(COc1c(F)cc(Br)cc1F)CN1CCN(c2ccc(F)cc2)CC1 (configuration not stated) | i | i | 59.0 | i | 70.9 | ? | ?
Cc1cccc2sc(NC(=O)Cn3cccc3)nc12 | i | i | i | i | i | nt | nt
O=CNc1ccccc1 | i | i | i | i | i | i | i
O=C(N/N=C/c1cc(Br)cs1)c1c[nH]c2ccccc12 | i | i | i | i | i | nt | nt
O=C(NC1(C(F)(F)F)NC(=O)N(c2ccccc2)C1=O)c1cccs1 (configuration not stated) | i | i | i | i | i | i | i

Assay outcomes (PubChem BioAssay)
